# Data from PubChem BioAssay (Tox21).
# Values without a mark were called inactive. Results filed as inconclusive are left out. Entries that show only a call come without a potency. Active and inactive are the calls of the source. The call rests on the fitted dose curve; in most records, active means well fitted curve in the direction sought with a large enough effect in the repeat runs; inconclusive means weak or mixed curves; inactive means no such curve, though single readings can be large; an effect the other way counts as inactive or inconclusive.
# How the values were obtained:
# [1] = A CellTox Green Cytotoxicity Assay to monitor cytotoxicity in HEK293 cells - 40 hour (AID 1224871); further: nearly all actives have a fitted effect of over 45% in size; further: potency means the concentration at half of the fitted maximal effect
# Outline: (§1)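 HEK293 cells premixed with CellTox Green dye were seeded at 600 cells/well and left 5 h at 37 C/5% CO2 before pin transfer of 23 nL compound in DMSO. Fluorescence from dye bound to dead-cell DNA was read during 40 h treatment.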
# [2] = qHTS RealTime-Glo MT Cell Viability Assay in HEK293 cells - 16 hour (AID 1224872); further: top concentration of the series differs between compounds; nearly all actives have a fitted effect of over 50% in size
# Outline: (§2)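 Quantitative high-throughput screen of the Tox21 10K library in HEK293: cells and RealTime-Glo reagents plated together, compound added at 5 h, luminescence monitored through 40 h at 37 C.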
# [3] = qHTS RealTime-Glo MT Cell Viability Assay in HepG2 cells - 8 hour (AID 1224873); further: nearly all actives have a fitted effect of over 55% in size
# Outline: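 HepG2 cells (600/well) mixed with RealTime-Glo MT reagent, settled 5 h at 37 C/5% CO2 before compound addition. Nonlytic NanoLuc luminescence from viable-cell prosubstrate reduction read repeatedly during 40 h treatment at 37 C.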
# [4] = qHTS RealTime-Glo MT Cell Viability Assay in HEK293 cells - 40 hour (AID 1224874); conditions: RealTime-Glo luminescence; max response: hits give low values; further: nearly all actives have a fitted effect of over 50% in size
# Outline: (§3)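 HEK293 cells mixed with RealTime-Glo reagents (NanoLuc plus cell-permeant prosubstrate) at 600 cells/well, preincubated 5 h at 37 C/5% CO2, then given 23 nL compound in DMSO. Nonlytic luminescence from viable cells was read at 0, 8, 16, 24, 32 and 40 h.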
# [5] = A CellTox Green Cytotoxicity Assay to monitor cytotoxicity in HEK293 cells - 24 hour (AID 1224875); further: series mostly up to about 77 µM; nearly all actives have a fitted effect of over 45% in size
# Outline: as §1
# [6] = A CellTox Green Cytotoxicity Assay to monitor cytotoxicity in HepG2 cells - 16 hour (AID 1224876); further: nearly all actives have a fitted effect of over 45% in size
# Outline: (§4)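 HepG2 cells were seeded together with the CellTox Green dye at 600 cells/well, left 5 h at 37 C/5% CO2, then given compounds in DMSO. Fluorescence from dye bound to dead-cell DNA was read repeatedly over 40 h of treatment at 37 C.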
# [7] = qHTS RealTime-Glo MT Cell Viability Assay in HepG2 cells - 32 hour (AID 1224877); further: nearly all actives have a fitted effect of over 55% in size
# Outline: (§5)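 Compound treatment began 5 h after plating HepG2 cells (600/well) with NanoLuc luciferase and prosubstrate. Plates stayed at 37 C for 40 h; luminescence was captured at six time points, 0 h through 40 h.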
# [8] = A CellTox Green Cytotoxicity Assay to monitor cytotoxicity in HepG2 cells - 40 hour (AID 1224879); further: nearly all actives have a fitted effect of over 40% in size
# Outline: as §4
# [9] = qHTS RealTime-Glo MT Cell Viability Assay in HEK293 cells - 0 hour (AID 1224880); further: nearly all actives have a fitted effect of over 45% in size; further: potency means the concentration at half of the fitted maximal effect; on activity change, negative = cytotoxicity: top concentration of the series differs between compounds
# Outline: as §3
# [10] = A CellTox Green Cytotoxicity Assay to monitor cytotoxicity in HEK293 cells - 32 hour (AID 1224881); further: nearly all actives have a fitted effect of over 40% in size
# Outline: as §1
# [11] = A CellTox Green Cytotoxicity Assay to monitor cytotoxicity in HepG2 cells - 0 hour (AID 1224882); further: nearly all actives have a fitted effect of over 35% in size
# Outline: as §4
# [12] = A CellTox Green Cytotoxicity Assay to monitor cytotoxicity in HepG2 cells - 32 hour (AID 1224883); further: nearly all actives have a fitted effect of over 50% in size
# Outline: as §4
# [13] = A CellTox Green Cytotoxicity Assay to monitor cytotoxicity in HEK293 cells - 8 hour (AID 1224884); further: nearly all actives have a fitted effect of over 35% in size
# Outline: as §1
# [14] = qHTS RealTime-Glo MT Cell Viability Assay in HepG2 cells - 16 hour (AID 1224885); further: nearly all actives have a fitted effect of over 50% in size
# Outline: as §5
# [15] = qHTS RealTime-Glo MT Cell Viability Assay in HEK293 cells - 24 hour (AID 1224886)
# Outline: as §2
# [16] = qHTS RealTime-Glo MT Cell Viability Assay in HEK293 cells - 8 hour (AID 1224887)
# Outline: as §3
# [17] = A CellTox Green Cytotoxicity Assay to monitor cytotoxicity in HEK293 cells - 16 hour (AID 1224888); further: nearly all actives have a fitted effect of over 35% in size
# Outline: as §1
# [18] = A CellTox Green Cytotoxicity Assay to monitor cytotoxicity in HepG2 cells - 8 hour (AID 1224890); further: nearly all actives have a fitted effect of over 45% in size
# Outline: as §4
# [19] = qHTS RealTime-Glo MT Cell Viability Assay in HepG2 cells - 0 hour (AID 1224889); further: nearly all actives have a fitted effect of over 50% in size; further: potency means the concentration at half of the fitted maximal effect
# Outline: as §5
# [20] = A CellTox Green Cytotoxicity Assay to monitor cytotoxicity in HepG2 cells - 24 hour (AID 1224878); further: nearly all actives have a fitted effect of over 45% in size
# Outline: as §4
smiles,measurement,setting,value
OCCc1ccccn1,Potency,[1],inactive
same,Potency,[2],inactive
same,outcome,[3],inactive
same,max response,[4],3.13%
same,outcome,[5],inactive
same,outcome,[6],inactive
same,Potency,[7],inactive
same,Potency,[8],inactive
same,Potency,[9],inactive
same,outcome,[10],inactive
same,Potency,[11],inactive
same,Potency,[12],inactive
same,outcome,[13],inactive
same,outcome,[14],inactive
same,Potency,[15],inactive
same,Potency,[16],inactive
same,outcome,[17],inactive
same,outcome,[18],inactive
CCOC(=O)COC(=O)c1ccccc1C(=O)OCC,Potency,[1],inactive
same,Potency,[2],inactive
same,outcome,[3],inactive
same,max response,[4],11%
same,outcome,[5],inactive
same,outcome,[6],inactive
same,Potency,[7],inactive
same,Potency,[8],inactive
same,Potency,[9],inactive
same,outcome,[10],inactive
same,Potency,[11],inactive
same,Potency,[12],inactive
same,outcome,[13],inactive
same,outcome,[14],inactive
same,Potency,[15],inactive
same,Potency,[16],inactive
same,outcome,[17],inactive
same,Potency,[19],inactive
same,outcome,[18],inactive
CC(=O)c1ccccc1[N+](=O)[O-],Potency,[1],inactive
same,Potency,[2],inactive
same,outcome,[3],inactive
same,max response,[4],21.1%
same,outcome,[5],inactive
same,outcome,[6],inactive
same,Potency,[7],inactive
same,Potency,[8],inactive
same,Potency,[9],inactive
same,outcome,[10],inactive
same,Potency,[11],inactive
same,Potency,[12],inactive
same,outcome,[13],inactive
same,outcome,[14],inactive
same,Potency,[15],inactive
same,Potency,[16],inactive
same,outcome,[17],inactive
same,Potency,[19],inactive
same,outcome,[18],inactive
CCCCCC(C)N (configuration not stated),Potency,[1],inactive
same,Potency,[2],inactive
same,outcome,[3],inactive
same,max response,[4],1.04%
same,outcome,[5],inactive
same,outcome,[6],inactive
same,Potency,[7],inactive
same,Potency,[8],inactive
same,Potency,[9],inactive
same,outcome,[10],inactive
same,Potency,[11],inactive
same,Potency,[12],inactive
same,outcome,[13],inactive
same,outcome,[14],inactive
same,Potency,[15],inactive
same,Potency,[16],inactive
same,outcome,[17],inactive
same,outcome,[18],inactive
Nc1ccncc1N,Potency,[1],inactive
same,Potency,[2],inactive
same,outcome,[3],inactive
same,max response,[4],13%
same,outcome,[5],inactive
same,outcome,[6],inactive
same,Potency,[7],inactive
same,Potency,[8],inactive
same,Potency,[9],inactive
same,outcome,[10],inactive
same,Potency,[11],inactive
same,outcome,[13],inactive
same,outcome,[14],inactive
same,Potency,[15],inactive
same,Potency,[16],inactive
same,outcome,[17],inactive
same,Potency,[19],inactive
same,outcome,[18],inactive
CCOC(=O)c1cnc2c(cnn2CC)c1NN=C(C)C,Potency,[2],inactive
same,outcome,[3],inactive
same,max response,[4],-11.3%
same,outcome,[6],inactive
same,Potency,[7],inactive
same,Potency,[8],inactive
same,Potency,[9],inactive
same,outcome,[10],inactive
same,Potency,[11],inactive
same,Potency,[12],inactive
same,outcome,[13],inactive
same,outcome,[14],inactive
same,Potency,[15],inactive
same,Potency,[16],inactive
same,outcome,[17],inactive
same,Potency,[19],inactive
C=COCC1CCC(COC=C)CC1 (configuration not stated),Potency,[1],inactive
same,outcome,[3],inactive
same,max response,[4],-3.6%
same,outcome,[5],inactive
same,Potency,[7],inactive
same,outcome,[10],inactive
same,Potency,[11],inactive
same,outcome,[13],inactive
same,outcome,[14],inactive
same,Potency,[15],inactive
same,outcome,[17],inactive
same,Potency,[19],inactive
same,outcome,[18],inactive
C[N+]1(C)[C@@H]2CC(OC(=O)[C@H](CO)c3ccccc3)C[C@H]1[C@@H]1O[C@@H]12 (some centres not stated),Potency,[1],inactive
same,outcome,[5],inactive
same,outcome,[6],inactive
same,outcome,[20],inactive
same,Potency,[8],inactive
same,outcome,[10],inactive
same,Potency,[11],inactive
same,Potency,[12],inactive
same,outcome,[13],inactive
same,outcome,[17],inactive
same,outcome,[18],inactive
Cc1cc(C)c(N=Nc2c(O)c(S(=O)(=O)O)cc3cc(S(=O)(=O)O)ccc23)cc1C,cytotoxicity increase,[1],18.5% [at 6.97 µM]
same,"viability change, negative = cytotoxic",[3],5.41% [at 6.97 µM]
same,activity change,[5],16.7% [at 6.97 µM]
same,cytotoxicity increase,[6],0.0418% [at 6.97 µM]
same,"activity change, negative = cytotoxic",[7],-2.9% [at 6.97 µM]
same,cytotoxicity,[20],-2.84% [at 6.97 µM]
same,cytotoxicity increase,[8],-2.22% [at 6.97 µM]
same,cytotoxicity increase,[10],10.2% [at 6.97 µM]
same,cytotoxicity,[11],2.93% [at 6.97 µM]
same,cytotoxicity increase,[13],0% [at 6.97 µM]
same,"activity change, negative = cytotoxic",[14],0.476% [at 6.97 µM]
same,activity change,[17],15.4% [at 6.97 µM]
same,"activity change, negative = cytotoxicity",[19],4.39% [at 6.97 µM]
same,cytotoxicity increase,[18],3.92% [at 6.97 µM]
NCCCC[C@H](N[C@@H](CCc1ccccc1)C(=O)O)C(=O)N1CCC[C@H]1C(=O)O,Potency,[1],inactive
same,Potency,[2],inactive
same,outcome,[3],inactive
same,outcome,[5],inactive
same,outcome,[6],inactive
same,Potency,[7],inactive
same,Potency,[8],inactive
same,Potency,[9],inactive
same,outcome,[10],inactive
same,Potency,[11],inactive
same,Potency,[12],inactive
same,outcome,[13],inactive
same,outcome,[14],inactive
same,Potency,[15],inactive
same,Potency,[16],inactive
same,outcome,[17],inactive
same,Potency,[19],inactive
same,outcome,[18],inactive
c1ccc(CCc2ccccc2)cc1,Potency,[1],38.9 µM (active)
same,Potency,[2],inactive
same,outcome,[3],inactive
same,max response,[4],-4.4%
same,Potency,[7],inactive
same,Potency,[9],inactive
same,Potency,[11],inactive
same,outcome,[13],inactive
same,outcome,[14],inactive
same,Potency,[15],inactive
same,Potency,[16],inactive
same,outcome,[17],inactive
same,Potency,[19],inactive
CCCc1nn(C)c2c(=O)[nH]c(-c3cc(S(=O)(=O)N4CCN(C)CC4)ccc3OCC)nc12,Potency,[1],inactive
same,outcome,[3],inactive
same,outcome,[5],inactive
same,outcome,[6],inactive
same,Potency,[7],inactive
same,outcome,[20],inactive
same,Potency,[8],inactive
same,Potency,[9],inactive
same,outcome,[10],inactive
same,Potency,[11],inactive
same,outcome,[13],inactive
same,outcome,[14],inactive
same,Potency,[16],inactive
same,outcome,[17],inactive
same,Potency,[19],inactive
CCCC(=O)O[C@]1(C(=O)CC)CC[C@H]2[C@@H]3CCC4=CC(=O)CC[C@]4(C)[C@H]3[C@@H](O)C[C@@]21C,Potency,[1],inactive
same,Potency,[2],inactive
same,outcome,[3],inactive
same,outcome,[5],inactive
same,outcome,[6],inactive
same,Potency,[7],inactive
same,Potency,[8],inactive
same,Potency,[9],12 µM (active)
same,outcome,[10],inactive
same,Potency,[11],inactive
same,Potency,[12],inactive
same,outcome,[13],inactive
same,outcome,[14],inactive
same,Potency,[16],inactive
same,outcome,[17],inactive
same,Potency,[19],1.69 µM (active)
same,outcome,[18],inactive
O=C(CO)[C@@H](O)[C@H](O)[C@@H](O)CO,Potency,[1],inactive
same,Potency,[2],inactive
same,outcome,[3],inactive
same,max response,[4],5.66%
same,outcome,[5],inactive
same,Potency,[7],inactive
same,Potency,[9],inactive
same,outcome,[10],inactive
same,outcome,[13],inactive
same,outcome,[14],inactive
same,Potency,[15],inactive
same,Potency,[16],inactive
same,outcome,[17],inactive
same,Potency,[19],inactive
Cc1ccc(C(=O)c2ccc(CC(=O)O)n2C)cc1,Potency,[1],inactive
same,Potency,[2],inactive
same,outcome,[3],inactive
same,max response,[4],1.68%
same,outcome,[5],inactive
same,Potency,[7],inactive
same,Potency,[9],inactive
same,outcome,[10],inactive
same,outcome,[13],inactive
same,outcome,[14],inactive
same,Potency,[15],inactive
same,Potency,[16],inactive
same,outcome,[17],inactive
same,Potency,[19],inactive
